Reference: PubChem BioAssay AID488854 (National Center for Advancing Translational Sciences (NCATS), 2010)
“And” between values parts separate entries of the source, which are not always exact repeats. Equal values may be shown once. Records with an inconclusive call do not appear. The source made the active and inactive calls. Calls follow the shape of the dose curve; as a rule, active = well fitted activation curve with a large enough effect; inconclusive = small, poorly fitted or top-dose-only effect; inactive = no such curve, though single readings can be large or run the other way.

Target: Lysosomal acid glucosylceramidase (Homo sapiens) (UniProt P04062)
Assay: qHTS Assay for Inhibitors and Activators of N370S glucocerebrosidase as a Potential Chaperone Treatment of Gaucher Disease: Confirmation for Probe SAR
Conditions: N370S GC spleen homogenate, 4MU-glucoside fluorescence; series mostly up to 57.5 µM
Source text: NIH Chemical Genomics Center [NCGC] NIH Molecular Libraries Probe Production Centers Network [MLPCN] MLPCN Grant: MH086442-01 Assay Submitter (PI): Wei Zheng Glucocerebrosidase (GC) catalyzes the hydrolysis of beta-glucocerebroside to glucose and ceramide in lysosomes. Mutations in the glucocerebrosidase gene result in Gaucher disease, an autosomal recessive lysosomal storage disorder. Many of the mutations encountered in patients with Gaucher disease are missense alterations that may cause misfolding, decreased stability and/or mistrafficking of this lysosomal protein. […] These inhibitors include iminosugar analogs and three non-iminosugar inhibitors identified from a previous HTS of 62,000 compounds with the wild type recombinant enzyme. However, the enhancement of enzyme activity by the chaperone action of an enzyme inhibitor must be balanced against the direct inhibition of the enzyme. An enzyme activator could also function as a chaperone by binding to the enzyme and helping to correct its misfolding and mistrafficking. While activators for GC have not yet been identified, they may have better therapeutic potential than inhibitors. Therefore the discovery and development of chemical activators may provide a new strategy for the chaperone therapy. We have optimized a new assay using N370S mutant GC derived from the spleen of a Gaucher patient. […] In addition, the MLPCN compound library has expanded, which increases the chance of finding new and better probes.
NCGC Assay Protocol Summary: This is a fluorogenic enzyme assay with 4-methylumbelliferyl-beta-D-glucopyranoside as the substrate and N370S glucocerebrosidase from human spleen homogenate as the enzyme preparation. Upon the hydrolysis of this fluorogenic substrate, the resulting product, […] which can be detected by a standard fluorescence plate reader. Data were normalized to the controls for basal activity (without enzyme) and 100% activity (with enzyme). The AC50 values were determined from concentration-response data modeled with the standard Hill equation. Assay buffer: 50 mM citric acid (titrated with potassium phosphate to pH 5.0), 100 mM potassium chloride, 10 mM sodium chloride, 1 mM magnesium chloride, 0.01% Tween-20. 1536-well assay protocol: (1) Add 2 ul/well of spleen homogenate (27 ug final) (2) Add 23 nL compounds in DMSO solution. The final titration was 0.5 nM to 58 uM. (3) Add 2 ul of substrate (1 mM final) (4) Incubate at 37C for 40 min. (5) Add 2 ul stop solution (1M NaOH and 1M Glycine mixture, pH 10) (6) Detect the assay plate in a ViewLux plate reader (PerkinElmer) with Ex=365 nm and Em=440nm. Keywords: Glucocerebrosidase, beta-glucosidase, Gaucher Disease, pharmacological chaperone, chaperone therapy, high throughput screening, glucocerebrosidase inhibitor, MLSMR, MLSCN, NIH Roadmap, qHTS and NCGC

Sequence of Lysosomal acid glucosylceramidase (Homo sapiens) (P04062 whole entry N409S): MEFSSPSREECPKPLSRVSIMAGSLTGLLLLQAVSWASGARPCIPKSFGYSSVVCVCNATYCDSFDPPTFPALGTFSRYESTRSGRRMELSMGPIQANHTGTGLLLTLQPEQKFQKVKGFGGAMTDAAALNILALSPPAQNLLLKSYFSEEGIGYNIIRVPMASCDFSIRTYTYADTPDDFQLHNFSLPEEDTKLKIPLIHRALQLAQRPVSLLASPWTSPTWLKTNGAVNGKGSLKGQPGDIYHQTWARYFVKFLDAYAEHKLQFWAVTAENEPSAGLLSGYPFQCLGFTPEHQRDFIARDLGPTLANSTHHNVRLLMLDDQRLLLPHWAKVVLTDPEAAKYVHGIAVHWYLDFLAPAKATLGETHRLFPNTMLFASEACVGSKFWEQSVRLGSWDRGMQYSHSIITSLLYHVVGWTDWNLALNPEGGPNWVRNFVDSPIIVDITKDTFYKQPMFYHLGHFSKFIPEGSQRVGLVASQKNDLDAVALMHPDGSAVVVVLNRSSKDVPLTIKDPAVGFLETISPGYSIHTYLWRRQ

SMILES | Potency
COc1ccc(NC(=O)c2cnn3c(-c4ccccc4)cc(C)nc23)cc1 | inactive
Cc1cc(C)n2ncc(C(=O)NCc3ccco3)c2n1 | 41.1 µM (active)
Cc1cc(-c2ccccc2)n2ncc(C(=O)Nc3ccccc3Sc3ccccc3)c2n1 | inactive
O=C(Nc1ccc2c(c1)CCC2)c1cnn2c1NC(=C1CC1)C=C2C(F)F | 3.98 µM (active)
CCc1ccc(NC(=O)c2cnn3c(C)cc(C)nc23)cc1 | 4.11 µM (active)
CC(=O)Nc1ccccc1NC(=O)c1cnn2c(C)cc(C)nc12 | inactive
CNC(=O)c1cnn2c(C)cc(C)nc12 | inactive
Cc1cccc(NC(=O)c2cnn3c(C)cc(C)nc23)c1 | 3.66 µM (active)
Cc1cc(C)n2ncc(C(=O)Nc3cccc(C#N)c3)c2n1 | inactive
Cc1cc(C)n2ncc(C(=O)Nc3ccc(C(F)(F)F)cc3)c2n1 | 2.06 µM (active)
O=C(Nc1ccccc1Sc1ccccc1)c1cnn2c1NC(=C1CC1)C=C2C(F)F | 4.61 µM (active)
CC(=O)c1cccc(NC(=O)c2cnn3c(C)cc(C)nc23)c1 | 25.9 µM (active)
C#Cc1ccc(NC(=O)c2cnn3c(C)cc(C)nc23)cc1 | 0.366 µM (active)
Cc1cc(-c2ccccc2)n2ncc(C(=O)Nc3ccc(Cl)c(Cl)c3)c2n1 | inactive
Cc1cc(C)n2ncc(C(=O)Nc3ccncc3)c2n1 | inactive
Cc1cc(C)n2ncc(C(=O)Nc3ccc(C)c(C)c3)c2n1 | 1.46 µM (active)
COc1ccc(NC(=O)c2cnn3c(C)cc(C)nc23)cc1 | 6.51 µM (active)
Cc1cc(C)n2ncc(C(=O)Nc3cc(Cl)cc(Cl)c3)c2n1 | 25.9 µM (active)
Cc1cc(C)n2ncc(C(=O)Nc3cccc(C(F)(F)F)c3)c2n1 | 6.51 µM (active)
CC(=O)Nc1ccc(NC(=O)c2cnn3c(C)cc(C)nc23)cc1 | inactive

SMILES | Potency
Cc1cc(C)n2ncc(C(=O)Nc3ccc(Cl)c(Cl)c3)c2n1 | 3.66 µM (active)
C=C1C=C(C(F)F)n2ncc(C(=O)Nc3ccc(C(C)CC)cc3)c2N1 (stereo not given) | 2.51 µM (active)
Cc1cc(C)n2ncc(C(=O)NC3CCCCC3)c2n1 | 13 µM (active)
Cc1cc(C)n2ncc(C(=O)NC(C)C)c2n1 | inactive
Cc1cc(-c2ccccc2)nc2c(C(=O)Nc3ccc4c(c3)CCC4)cnn12 | 8.19 µM (active)
O=C(NC1CCCCC1)c1cnn2c1NC(=C1CC1)C=C2C(F)F | 12.6 µM (active)
O=C(Nc1ccccc1Sc1ccccc1)c1cnn2c1NC(=C1CC1)C=C2C(F)(F)F | 14.1 µM (active)
Cc1cc(C)n2ncc(C(=O)NC3CCC(C(C)(C)C)CC3)c2n1 (stereo not given) | 8.19 µM (active) and 1.63 µM (active)
Cc1ccc(NC(=O)c2cnn3c(C)cc(C)nc23)c(C)c1 | 10.3 µM (active)
Cc1cc(C)n2ncc(C(=O)N3CCCC3)c2n1 | inactive
Cc1cc(C)n2ncc(C(=O)Nc3ccccc3C)c2n1 | 16.3 µM (active)
Cc1cc(C)n2ncc(C(=O)Nc3ccc4c(c3)OCO4)c2n1 | 6.51 µM (active)
Cc1ccc(NC(=O)c2cnn3c(C)cc(C)nc23)cc1 | 3.26 µM (active)
COc1ccc(NC(=O)c2cnn3c(C)cc(C)nc23)cc1F | 0.819 µM (active)
CCc1ccc(NC(=O)c2cnn3c(C)cc(-c4ccccc4)nc23)cc1 | 13 µM (active)
Cc1cc(C)n2ncc(C(=O)Nc3ccccc3Sc3ccccc3)c2n1 | 18.3 µM (active)
Cc1cc(-c2ccccc2)nc2c(C(=O)Nc3ccc(Cl)c(Cl)c3)cnn12 | 6.51 µM (active)
Cc1cc(C)n2ncc(C(=O)Nc3ccc4c(c3)OCCO4)c2n1 | 5.8 µM (active)
Cc1cc(C)n2ncc(C(=O)Nc3ccc4c(c3)CCC4)c2n1 | 3.26 µM (active)
OC[C@H]1CNC[C@@H](O)[C@@H]1O | inactive
